Source: PubChem
The list is not random: actives were taken first. Their share in the collection is about 3%.
Sm TGR inh: blocks Schistosoma mansoni thioredoxin glutathione reductase | Potency, µM (top dose mostly 114 µM), for the others: top-dose activity change, negative = inhibition, hits mostly inhibitors | purified TGR, DTNB reduction, TNB absorbance 405 nm | 360,000 tested, 3% active | AID 485364; active = well fitted inhibition curve with a large enough effect; inconclusive = small, poorly fitted or top-dose-only effect; inactive = no such curve, though single readings can be large or run the other way; also: % is scaled to controls: 0 for no effect and ±100 for the full control effect; nearly all actives have a fitted effect of over 60% in size
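Kinetic colorimetric format: TGR-catalysed, NADPH-driven DTNB reduction monitored via TNB absorbance. Enzyme dispensed at 20 nM; compound exposure 15 min at room temperature before reaction start.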
SARS PLP yeast: inhibitors of SARS-CoV papain-like protease in yeast; 330,000 tested, 0.19% active; Potency, µM (series often up to 32.9 µM), for inactives: top-dose activity, positive = growth rescue, usual class: activators; S. cerevisiae expressing SARS-CoV PLpro, growth rescue; calls by dose curve; also: 0% is about no effect; nearly all actives have a fitted effect of over 55% in size
Active calls of the source: *; ? = inconclusive; · = no result given. Potency is read from the fitted curve at half-maximal effect.

SMILES	Sm TGR inh	SARS PLP yeast
CCc1ccc(N2C(=O)CC(N3CCC(C(=O)OC)CC3)C2=O)cc1 (stereo not drawn)	56.2µM*	-24.9%
O=[N+]([O-])c1nn(-c2ccc3c(c2)OCCO3)n(O)c1=NC1CCCCC1	?	3.0%
C=CCNC(=O)/C(=C/c1ccco1)NC(=O)c1ccc(Br)o1	20µM*	5.4%
N#Cc1c(SCC(=O)Nc2nncs2)sc2c(O)cc(=O)[nH]c12	35.5µM*	-1.6%
CC(C)CCn1c(=O)c2cccnc2n(CC(=O)Nc2ccccc2)c1=O	-18.2%	·
CCc1cccc(C)c1NC(=O)Cn1nnc(-c2nc(-c3ccccc3F)no2)c1N	2.1%	·
Cc1ccc(OCC(=O)Nc2ccc(S(=O)(=O)Nc3cc(C)nc(C)n3)cc2)c(Br)c1	-5.9%	·
COc1ccccc1N1CCN(C(=O)C2CCN(S(=O)(=O)Cc3ccccc3)CC2)CC1	-0.4%	·
CC(=O)Cc1nsc(Nc2cccc(C)c2)n1	-3.9%	-0.5%
COc1ccc(/C(O)=C2/C(=O)C(=O)N(CCN(C)C)C2c2ccc(C)cc2)cc1Cl (stereo not drawn)	-19.7%	3.5%
COc1ccc(CNC(=O)CN2C(=O)CC(c3ccc(C)c(C)c3)=Nc3ccccc32)cc1	6.4%	·
CCOc1ccc(/C=C/C(=O)Nc2sc3c(c2C(=O)OC)C(C(=O)OC)CC3)cc1 (stereo not drawn)	-0.6%	·
Cc1ccc(C2=Nc3ccccc3NC(C)(c3ccc(C)o3)C2)o1 (stereo not drawn)	35.5µM*	-2.7%
CC(C)Oc1ccccc1/C=N/NC(=O)c1ccc(F)cc1	7.9%	-3.2%
O=C(N/N=C/C=C\c1ccco1)c1cccnc1	25.1µM*	-18.8%
Cc1ccc2occ(-c3cc(-c4ccccc4)nc4c3COc3ccccc3-4)c(=O)c2c1	-2.8%	·
C[n+]1cccc2c(Br)ccc([O-])c21	44.7µM*	-0.1%
CCN(CC)c1ccc(/C=N/NC(=O)c2cccc(S(=O)(=O)Nc3ccccc3OC)c2)c(O)c1	2.8%	1.78µM*
O=C(CCc1ccc(S(=O)(=O)NCc2ccccc2)cc1)NCc1ccco1	-1.7%	13.8%
CC(C)(C)NC(=O)C(c1ccncc1)N(Cc1cccs1)C(=O)Cn1nnc(-c2cccs2)n1 (stereo not drawn)	50.1µM*	3.6%
O=C(O)c1[nH]c2ccc(Cl)cc2c1CC(=O)N1CCN(C(=O)c2ccco2)CC1	22.4µM*	-0.3%
COCCCn1c(SCC(=O)Nc2ccc(OC)cc2)nc2c(sc3ccccc32)c1=O	8.8%	·
COc1cccc(CNCc2c(C(=O)O)c(C)n(Cc3ccc(F)cc3Cl)c2C)c1OC	-15.0%	·
CCc1ccc(C(=O)c2cn(CC(=O)NC3CCCCC3)c3nc(C)ccc3c2=O)cc1	-15.5%	·
CCOc1ccc(C(=O)NCC(c2ccc3c(c2)OCO3)N2CCN(c3ccc(F)cc3)CC2)cc1 (stereo not drawn)	4.2%	·
SMILES	Sm TGR inh	SARS PLP yeast
Cc1cc(C(=O)NNc2ccc(C)c(C)c2)no1	50.1µM*	-2.5%
O=C1NCCCC2c3c(cc(Br)c(O)c3Br)OC12N1CCCCC1 (stereo not drawn)	22.4µM*	11.1%
COc1ccc(-c2oc3ncn4nc(-c5ccccc5OC)nc4c3c2-c2ccc(OC)cc2)cc1	-9.6%	·
CC(C)(C)CN1CCNC(=O)C1CC(=O)NCc1cccc(-n2cccn2)c1 (stereo not drawn)	1.3%	0.4%
COc1ccc(NC(=O)Cn2c(CCC(=O)O)ccc2-c2ccc(C)cc2)cc1	-3.4%	25.0%
COc1cccc(-n2nnnc2SCC(=O)NCc2ccco2)c1	50.1µM*	-1.5%
O=C1C2C3C=CC(CO)(O3)C2C(=O)N1c1ccccc1-c1ccccc1 (stereo not drawn)	0.316µM*	-20.0%
CCOc1ccc2nc(C)cc(Nc3ccccc3OCC)c2c1	1.9%	·
Cc1ccc2c(c1)N(C(=O)CCC(=O)NCc1cccc(F)c1)CC(C)O2 (stereo not drawn)	-10.6%	·
O=C(Cc1ccc(F)cc1)Nc1cccc(-c2nc3cccnc3s2)c1	0.7%	·
CCOc1ccccc1NC(=O)c1ccc2c(c1)CCCN2S(C)(=O)=O	2.4%	·
Cc1ccc(N2CCN(/N=C/c3ccccc3)CC2)cc1	-16.7%	-0.2%
COC(=O)C1=C(C(=O)OC)C2C(C)=CC(C)=CN2C(C(=O)OC)=C1C(=O)OC (stereo not drawn)	39.8µM*	4.5%
O=C(Nc1c(C(=O)N2CCN(c3ccccc3)CC2)oc2ccccc12)c1ccco1	-0.6%	·
C/C(=N\Nc1ccc(C)c(Cl)c1)c1ccncc1	-27.9%	-35.4%
CCn1cc(C(=O)NCc2ccccc2OC)c(=O)c2cc(S(=O)(=O)N3CCCCC3)ccc21	-14.8%	·
